For 40 molecules, IRF reporter results are on record in the supplement of paper PMC10646978.

± gives the standard deviation.

The first test concerns RAW-Dual (murine macrophage reporter line). The test is described as follows: IRF reporter (Lucia luciferase) activity fold change vs agonist alone; higher = enhanced IRF activity. As to conditions: modulator concentration 10 µM; agonist: 3'3'-cGAMP 10 ug/mL. The essentials:
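In 384-well plates holding 50 000 RAW-Dual murine macrophage reporter cells per well, compound at 10 μM final was pre-incubated for 1 hour at 37 °C, after which a PRR agonist was added overnight. Supernatant SEAP read with QUANTI-Blue at 620 nm absorbance reported NF-κB, and Lucia luciferase read with QUANTI-Luc luminescence reported IRF. Fold change values come from dividing each reporter signal by the mean of agonist-only control wells on the same plate, averaged over replicate plates with propagated errors.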
As for `CC1ON(c2ccc(Cl)c(Cl)c2)C(=O)NC1=O` (stereo not given), the IRF reporter is 1.03 ± 0.032.

With `Oc1ccc2ccccc2c1SSc1c(O)ccc2ccccc12`, the IRF reporter turned out to be 0.09 ± 0.0053.

With `COc1ccc2cc1Oc1ccc(cc1)C[C@H]1c3c(cc4c(c3Oc3cc5c(cc3OC)CCN(C)[C@@H]5C2)OCO4)CCN1C`, the IRF reporter was found to be 0.786 ± 0.045.

On to `CCOc1ccc(OCCCCOc2cccc(C)c2)cc1`, for which the IRF reporter is 1 ± 0.051.

For `Cc1cccc(C)c1N(CC(=O)Nc1ccc(-c2ncon2)cc1)C(=O)C1CCS(=O)(=O)CC1`, the IRF reporter was 0.976 ± 0.098.

For `c1ccc(-n2nnnc2Sc2ncnc3sc4c(c23)CCCC4)cc1`, the IRF reporter was determined as 0.0638 ± 0.0026.

`O=S(=O)(Cc1ccccc1)Nc1ccccn1`: the IRF reporter turned out to be 0.961 ± 0.032.

Take `COc1c(C)c2c(c(O)c1C/C=C(\C)CCC(=O)O)C(=O)OC2`: the IRF reporter amounted to 0.453 ± 0.03.

Turning to `O=C(CCCN1CCN(c2ccccn2)CC1)c1ccc(F)cc1`, the IRF reporter amounted to 0.924 ± 0.12.

Turning to `Cc1cc(OC2CCN(C(=O)c3csc(C)n3)CC2)nc(C)n1`, the IRF reporter came out at 0.954 ± 0.088.

Turning to `O=C1C(Cl)=C(N2CCCCC2)C(=O)N1c1ccc(Cl)c(Cl)c1`, the IRF reporter was 0.911 ± 0.047.

Turning to `CN(C)CCC(c1ccccc1)c1ccccn1.O=C(O)/C=C\C(=O)O` (stereo not given), the IRF reporter is 0.0231 ± 0.0026.

In the case of `CS(=O)(=O)N(CC(=O)NC1CC1)c1cccc2ccccc12`, the IRF reporter stood at 1 ± 0.039.

With `Cc1ccc(-c2cc(NC(=O)c3ccc([N+](=O)[O-])cc3)[nH]n2)cc1`, the IRF reporter worked out at 0.869 ± 0.066.

On to `Cn1nc(CNS(=O)(=O)c2cccc(C(F)(F)F)c2)c2c1CCOC2`, for which the IRF reporter worked out at 0.955 ± 0.035.

On to `CC(C)NCC(O)COc1cccc2ccccc12.Cl` (stereo not given), for which the IRF reporter came to 0.66 ± 0.051.

With `CCOC(=O)C1=C(C)N(c2ccc(OC)cc2)C(=O)C1=Cc1ccc(C(=O)O)cc1`, the IRF reporter was 0.642 ± 0.022.

Regarding `Oc1ccc(N=Cc2ccccc2O)cc1`, the IRF reporter is 0.491 ± 0.11.

Regarding `CC(=O)N1CC(C(=O)Nc2ccc(Br)c(C)c2)C1`, the IRF reporter amounted to 0.988 ± 0.035.

As for `CCOc1cc([C@@H](CS(C)(=O)=O)N2C(=O)c3cccc(NC(C)=O)c3C2=O)ccc1OC`, the IRF reporter came to 1.01 ± 0.048.

Turning to `Cc1cn2nc(C(=O)Nc3ccccc3N3CCN(C)CC3)cc2c(=O)[nH]1`, the IRF reporter is 1.02 ± 0.052.

For the molecule `O=c1ncnc2[nH][nH]cc1-2`, the IRF reporter worked out at 0.979 ± 0.059.

On to `COC(=O)C1=CN(CC2CCCO2)C=C(C(=O)OC)C1c1ccsc1` (stereo not given), for which the IRF reporter is 0.895 ± 0.041.

As for `CCOc1ccccc1OCCCCOc1cccc(C)c1C`, the IRF reporter was 1 ± 0.14.

For `Cc1cccc(-c2cc3nc(C)c(Cl)c(O)n3n2)c1`, the IRF reporter is 1.04 ± 0.039.

Turning to `O=C(NNC(=O)c1sc2cc(F)ccc2c1Cl)Nc1ccc(Cl)cc1`, the IRF reporter amounted to 0.926 ± 0.15.

`Cc1cn([C@H]2C=C[C@@H](CO)O2)c(=O)[nH]c1=O` [Prestw-1279]: the IRF reporter turned out to be 0.969 ± 0.074.

`CCCCC1(C)OC(=O)C(=Cc2ccc(OC)c([N+](=O)[O-])c2)C(=O)O1` (stereo not given): the IRF reporter stood at 0.966 ± 0.038.

Regarding `CC1(C)CCCC2(C)C1CCC1(C)OC(=O)CC12` (stereo not given), the IRF reporter was found to be 0.943 ± 0.11.

As for `Cn1cc(CC(=O)NC2CCN(c3cc(C(F)(F)F)ncn3)CC2)c2ccccc21`, the IRF reporter was determined as 0.77 ± 0.039.

For `COCCN1C(=O)CN(C2CCN(Cc3cc(OC)cc(OC)c3)CC2)C1=O`, the IRF reporter is 0.979 ± 0.051.

In the case of `CC(C)Cn1cc(Cl)c(=O)n(CC(C)C)c1=O`, the IRF reporter was 1.03 ± 0.037.

As for `Br.CCCc1cc(-c2nc(-c3ccc(C)cc3)cs2)ccn1`, the IRF reporter stood at 1.04 ± 0.069.

In the case of `CCCCCn1c(=O)[nH]c2cc(C(=O)N3CCN(C(=O)OCC)CC3)ccc2c1=O`, the IRF reporter stood at 1.01 ± 0.035.

Turning to `COc1ccc(NC(=O)Cc2cn(Cc3ccccc3)c3ccccc23)cc1OC`, the IRF reporter stood at 0.701 ± 0.032.

Take `O=C(NN=Cc1sc2ccccc2c1Cl)c1ccncc1`: the IRF reporter is 0.808 ± 0.028.

Take `CS(=O)(=O)N(CC(=O)NCC1CCCO1)c1ccc(Cl)c(C(F)(F)F)c1` (stereo not given): the IRF reporter amounted to 0.993 ± 0.046.

For `COC(=O)C1C(c2ccccc2)C(C(=O)Oc2ccc(C(C)=O)cc2)C1c1ccccc1` (stereo not given), the IRF reporter was 0.908 ± 0.06.

On to `CCN(CC)Cc1ccc(Nc2ccnc3cc(Cl)ccc23)cc1O.Cl.Cl`, for which the IRF reporter worked out at 0.988 ± 0.055.

For `CS(=O)(=O)N1CC(C(=O)N2CCN(c3cccc(Cl)c3Cl)CC2)C1`, the IRF reporter came out at 0.906 ± 0.035.

Staying with this test, now noted: modulator concentration 10 µM; agonist: LPS 0.1 ug/mL.
As for `CC1ON(c2ccc(Cl)c(Cl)c2)C(=O)NC1=O` (stereo not given), the IRF reporter stood at 1.27 ± 0.2.

Consider `Oc1ccc2ccccc2c1SSc1c(O)ccc2ccccc12`, for which the IRF reporter came to 0.919 ± 0.1.

In the case of `COc1ccc2cc1Oc1ccc(cc1)C[C@H]1c3c(cc4c(c3Oc3cc5c(cc3OC)CCN(C)[C@@H]5C2)OCO4)CCN1C`, the IRF reporter came out at 0.931 ± 0.099.

For the molecule `CCOc1ccc(OCCCCOc2cccc(C)c2)cc1`, the IRF reporter was found to be 1.27 ± 0.18.

With `Cc1cccc(C)c1N(CC(=O)Nc1ccc(-c2ncon2)cc1)C(=O)C1CCS(=O)(=O)CC1`, the IRF reporter is 0.997 ± 0.13.

Turning to `c1ccc(-n2nnnc2Sc2ncnc3sc4c(c23)CCCC4)cc1`, the IRF reporter came to 0.349 ± 0.095.

As for `O=S(=O)(Cc1ccccc1)Nc1ccccn1`, the IRF reporter amounted to 1.49 ± 0.13.

`COc1c(C)c2c(c(O)c1C/C=C(\C)CCC(=O)O)C(=O)OC2`: the IRF reporter came out at 1.13 ± 0.066.

`O=C(CCCN1CCN(c2ccccn2)CC1)c1ccc(F)cc1`: the IRF reporter worked out at 1.37 ± 0.12.

For `Cc1cc(OC2CCN(C(=O)c3csc(C)n3)CC2)nc(C)n1`, the IRF reporter worked out at 1.23 ± 0.12.

For the molecule `O=C1C(Cl)=C(N2CCCCC2)C(=O)N1c1ccc(Cl)c(Cl)c1`, the IRF reporter turned out to be 1.09 ± 0.11.

Take `CN(C)CCC(c1ccccc1)c1ccccn1.O=C(O)/C=C\C(=O)O` (stereo not given): the IRF reporter is 0.0283 ± 0.0046.

On to `CS(=O)(=O)N(CC(=O)NC1CC1)c1cccc2ccccc12`, for which the IRF reporter was found to be 1.59 ± 0.35.

Turning to `Cc1ccc(-c2cc(NC(=O)c3ccc([N+](=O)[O-])cc3)[nH]n2)cc1`, the IRF reporter came out at 1.78 ± 0.3.

On to `Cn1nc(CNS(=O)(=O)c2cccc(C(F)(F)F)c2)c2c1CCOC2`, for which the IRF reporter was determined as 1.05 ± 0.13.

With `CC(C)NCC(O)COc1cccc2ccccc12.Cl` (stereo not given), the IRF reporter was 1.21 ± 0.22.

On to `CCOC(=O)C1=C(C)N(c2ccc(OC)cc2)C(=O)C1=Cc1ccc(C(=O)O)cc1`, for which the IRF reporter came out at 1.32 ± 0.16.

Regarding `Oc1ccc(N=Cc2ccccc2O)cc1`, the IRF reporter was 0.733 ± 0.043.

As to `CC(=O)N1CC(C(=O)Nc2ccc(Br)c(C)c2)C1`, the IRF reporter amounted to 1.03 ± 0.048.

Turning to `CCOc1cc([C@@H](CS(C)(=O)=O)N2C(=O)c3cccc(NC(C)=O)c3C2=O)ccc1OC`, the IRF reporter was determined as 1.05 ± 0.12.

Regarding `Cc1cn2nc(C(=O)Nc3ccccc3N3CCN(C)CC3)cc2c(=O)[nH]1`, the IRF reporter was 1.26 ± 0.076.

`O=c1ncnc2[nH][nH]cc1-2`: the IRF reporter is 1.17 ± 0.07.

Regarding `COC(=O)C1=CN(CC2CCCO2)C=C(C(=O)OC)C1c1ccsc1` (stereo not given), the IRF reporter is 1.41 ± 0.082.

`CCOc1ccccc1OCCCCOc1cccc(C)c1C`: the IRF reporter is 1.08 ± 0.13.

On to `Cc1cccc(-c2cc3nc(C)c(Cl)c(O)n3n2)c1`, for which the IRF reporter was 1 ± 0.1.

Regarding `O=C(NNC(=O)c1sc2cc(F)ccc2c1Cl)Nc1ccc(Cl)cc1`, the IRF reporter stood at 1.02 ± 0.048.

As for `Cc1cn([C@H]2C=C[C@@H](CO)O2)c(=O)[nH]c1=O` [Prestw-1279], the IRF reporter was 0.94 ± 0.092.

Take `CCCCC1(C)OC(=O)C(=Cc2ccc(OC)c([N+](=O)[O-])c2)C(=O)O1` (stereo not given): the IRF reporter was found to be 1.16 ± 0.13.

Take `CC1(C)CCCC2(C)C1CCC1(C)OC(=O)CC12` (stereo not given): the IRF reporter is 0.929 ± 0.07.

As for `Cn1cc(CC(=O)NC2CCN(c3cc(C(F)(F)F)ncn3)CC2)c2ccccc21`, the IRF reporter was 1.24 ± 0.075.

As to `COCCN1C(=O)CN(C2CCN(Cc3cc(OC)cc(OC)c3)CC2)C1=O`, the IRF reporter was found to be 1.09 ± 0.12.

With `CC(C)Cn1cc(Cl)c(=O)n(CC(C)C)c1=O`, the IRF reporter worked out at 1 ± 0.066.

On to `Br.CCCc1cc(-c2nc(-c3ccc(C)cc3)cs2)ccn1`, for which the IRF reporter was 1.3 ± 0.22.

As for `CCCCCn1c(=O)[nH]c2cc(C(=O)N3CCN(C(=O)OCC)CC3)ccc2c1=O`, the IRF reporter amounted to 1.45 ± 0.11.

With `COc1ccc(NC(=O)Cc2cn(Cc3ccccc3)c3ccccc23)cc1OC`, the IRF reporter was 1.24 ± 0.27.

As for `O=C(NN=Cc1sc2ccccc2c1Cl)c1ccncc1`, the IRF reporter worked out at 1.5 ± 0.14.

Turning to `CS(=O)(=O)N(CC(=O)NCC1CCCO1)c1ccc(Cl)c(C(F)(F)F)c1` (stereo not given), the IRF reporter came out at 1.35 ± 0.095.

For `COC(=O)C1C(c2ccccc2)C(C(=O)Oc2ccc(C(C)=O)cc2)C1c1ccccc1` (stereo not given), the IRF reporter came out at 1.17 ± 0.1.

For the molecule `CCN(CC)Cc1ccc(Nc2ccnc3cc(Cl)ccc23)cc1O.Cl.Cl`, the IRF reporter came to 1.09 ± 0.19.

As for `CS(=O)(=O)N1CC(C(=O)N2CCN(c3cccc(Cl)c3Cl)CC2)C1`, the IRF reporter is 0.935 ± 0.082.
